{
  "source": "PubChem BioAssay (Tox21)",
  "note": "Results filed as inconclusive are left out. Where a call stands in place of a potency, no number is given. A number with no mark means an inactive call. Activity calls are given as the source filed them. The call rests on the fitted dose curve; in most records, active means well fitted inhibition curve with a large enough effect in the signal ratio in the repeat runs (not every such curve was filed as active); inconclusive means weak or mixed curves, or effect the other way; inactive means flat fitted curve, though single readings scatter; the % refers to the signal ratio. Peptide text beside a SMILES is read from it.",
  "data": [
    {"test": "cAMP Responsive Elements (CRE) small molecule antagonists, cell-based qHTS assay (AID 1963591)", "conditions": "CRE-bla HEK293T, beta-lactamase FRET ratio; series mostly up to 92.4 µM; activity change, negative = inhibition: at the top concentration", "description": "U.S. Tox21 Program National Center for Advancing Translational Sciences [NCATS] Division of Preclinical Innovation [DPI] U.S. Environmental Protection Agency [EPA] National Institutes of Environmental Health Sciences [NIEHS] National Toxicology Program [NTP] U.S. Food and Drug Administration [FDA] Tox21 Assay Overview: CREB (cyclic-AMP Responsive Element Binding Protein) is a cellular transcription factor. It binds to certain DNA sequences called cAMP Responsive Elements (CRE) and regulates the transcription of the genes. […] This cell line can be used to find agonists/antagonists of the cyclic AMP signaling pathway. The activation of the report gene under culture conditions can be detected by fluorescence intensity. This cell line has been used to screen the Tox21 10K compound library to […].\nTox21 Assay Protocol Summary: CRE-bla Hek 293T cells were suspended in assay medium (DMEM containing 10% dialyzed FBS, 0.1 mM NEAA, 1 mM sodium pyruvate and 25 mM HEPES) and dispensed at 2,000 cells/4 uL /well into 1536-well black wall/clear bottom plates using a Multidrop Combi (ThermoFisher Scientific, Waltham, MA) dispenser. After the assay plates were incubated at 37 C/5% CO2 for 18 hrs, 23 nL of compounds dissolved in DMSO, positive controls or DMSO only was transferred to the assay plate by a pintool workstation (Kalypsys, San Diego, CA), followed by addition of 1 […] uL of 1.25uM NKH477 (0.25 uM as final concentration) in assay medium using a Flying Reagent Dispenser (Aurora Discovery, San Diego, CA). The plates were incubated at 37 C and 5% CO2 for 3 hrs. Then 1 uL of LiveBLAzer B/G FRET substrate (Invitrogen, Carlsbad, CA) was added to each well using Bioraptr Flying Reagent Dispenser (FRD, Aurora Discovery, San Diego, CA). The plates were incubated at room temperature for 2 h.", "values": [
      {"smiles": "O=Nc1ccc(O)cc1", "Potency": "inactive"},
      {"smiles": "CCc1cccc(C)c1N", "Potency": "inactive"},
      {"smiles": "c1ccc2cc3ccccc3cc2c1", "Potency": "inactive"},
      {"smiles": "O=c1[nH]cnc2c1ncn2[C@H]1CC[C@@H](CO)O1", "Potency": "inactive"},
      {"smiles": "O=C(O)CCCCCCCCC(=O)O", "Potency": "inactive"},
      {"smiles": "C=CCc1ccc(O)c(OC)c1", "Potency": "inactive"},
      {"smiles": "CC(=O)CC(c1ccccc1)c1c(O)c2ccccc2oc1=O", "note": "(stereo not given)", "Potency": "inactive"},
      {"smiles": "Cc1cc(=O)[nH]c(=S)[nH]1", "Potency": "inactive"},
      {"smiles": "[Na+]", "Potency": "inactive"},
      {"smiles": "O=C1NC(=O)c2ccccc21", "Potency": "inactive"},
      {"smiles": "N=C(N)c1ccc(OCCCCCOc2ccc(C(=N)N)cc2)cc1", "Potency": "inactive"},
      {"smiles": "C#C[C@]1(O)CC[C@H]2[C@@H]3CCc4cc(OC)ccc4[C@H]3CC[C@@]21C", "Potency": "inactive"},
      {"smiles": "CCC(O)OCCCOC", "note": "(stereo not given)", "Potency": "inactive"},
      {"smiles": "CCCCCCCCCCCCCCCC(=O)OC(C)C", "Potency": "inactive"},
      {"smiles": "Cc1ccc(O)cc1", "Potency": "inactive"},
      {"smiles": "COC(=O)[C@H](Cc1ccccc1)NC(=O)[C@@H](N)CC(=O)O", "note": "(H-Asp-Phe-OMe)", "Potency": "inactive"},
      {"smiles": "COC(=O)CCCCC(=O)OC", "Potency": "inactive"},
      {"smiles": "O=C(O)c1cccc([N+](=O)[O-])c1", "Potency": "inactive"},
      {"smiles": "OC[C@]1(O)OC[C@@H](O)[C@H](O)[C@@H]1O", "Potency": "inactive"},
      {"smiles": "NC(N)=O", "Potency": "inactive"},
      {"smiles": "CC[Si](OC(C)=O)(OC(C)=O)OC(C)=O", "Potency": "inactive"},
      {"smiles": "CS(=O)(=O)c1ccc([C@@H](O)[C@@H](CO)NC(=O)C(Cl)Cl)cc1", "Potency": "inactive"},
      {"smiles": "Nc1nc(=S)c2[nH]cnc2[nH]1", "Potency": "inactive"},
      {"smiles": "CCCCCCOC(C)=O", "activity change, negative = inhibition": "0.0458%"},
      {"smiles": "CC(=O)OC(C)(C)C1CC=C(C)CC1", "note": "(stereo not given)", "Potency": "inactive"},
      {"smiles": "C[C@]12C=CC(=O)C=C1CC[C@@H]1[C@@H]2C(=O)C[C@@]2(C)[C@H]1CC[C@]2(O)C(=O)CO", "activity change, negative = inhibition": "17% [at 42.4 µM]"},
      {"smiles": "C=CC(C)CCCC(C)(C)O", "note": "(stereo not given)", "activity change, negative = inhibition": "1.67%"},
      {"smiles": "C=CC(C)(C)C", "Potency": "inactive"},
      {"smiles": "ClC1=C(Cl)C(Cl)(Cl)C(Cl)=C1Cl", "Potency": "inactive"},
      {"smiles": "CNC(=S)N(C)C", "Potency": "inactive"},
      {"smiles": "CNNCc1ccc(C(=O)NC(C)C)cc1", "Potency": "inactive"},
      {"smiles": "C=C(C)C(=O)OCCOC(=O)C(=C)C", "Potency": "inactive"},
      {"smiles": "CCCCNC(=O)NS(=O)(=O)c1ccc(C)cc1", "Potency": "inactive"},
      {"smiles": "CC(=O)Nc1ccc(C(=O)O)cc1", "Potency": "inactive"},
      {"smiles": "CCCCCC(N)=O", "Potency": "inactive"},
      {"smiles": "Oc1ccc(O)cc1", "activity change, negative = inhibition": "3.55% [at 42.4 µM]"},
      {"smiles": "CCC(=O)/C=C/C1C(C)=CCCC1(C)C", "note": "(stereo not given)", "Potency": "inactive"},
      {"smiles": "O=C(c1ccccc1)C(O)c1ccccc1", "note": "(stereo not given)", "Potency": "inactive"},
      {"smiles": "Cc1cc(C(C)(C)C)c(O)c(C(C)(C)C)c1", "Potency": "inactive"},
      {"smiles": "C=CCOC(=O)CC(C)C", "Potency": "inactive"}
    ]}
  ]
}
